This excerpt belongs to a sample that is enriched for hits.
Integrin act MD: qHTS for Activators of Integrin-Mediated Alleviation for Muscular Dystrophy; Potency, µM (titrated, usually from 38.3 µM), inactives show top-dose activation, most hits filed as activators; alpha7betagal myoblasts, beta-gal FDG fluorescence, 48 h; 350,000 compounds, 0.064% hits; AID 624291, 2012;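 further: potency means the concentration at half of the fitted maximal effect; 100% = response of the positive control SU9516; nearly all actives have a fitted effect of over 60% in size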
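alpha7betagal+/- myoblasts (passage 13, 250/well) treated 48 h at 37C with compounds at 1:260 dilution of DMSO stock. Lysed, then beta-galactosidase activity read as FDG fluorescence (ex 480/em 540) after 30 min, with pre-read for autofluorescence.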
RORg inh: qHTS for inhibitors of ROR gamma transcriptional activity; AID 2551, 2010; Drosophila S2 Gal4-RORgamma UAS-luciferase reporter, 20 h; Potency, µM (top dose mostly 53.6 µM), for inactives: at the top dose activity change, negative = inhibition, usual class: inhibitors; 310,000 compounds, 5.4% hits; further: potency means the concentration at half of the fitted maximal effect; on the % scale 0 is the no-effect control and ±100 the full control effect; nearly all actives have a fitted effect of over 60% in size
Target sequence (P51450 whole entry, looked up, the tested form may be a part): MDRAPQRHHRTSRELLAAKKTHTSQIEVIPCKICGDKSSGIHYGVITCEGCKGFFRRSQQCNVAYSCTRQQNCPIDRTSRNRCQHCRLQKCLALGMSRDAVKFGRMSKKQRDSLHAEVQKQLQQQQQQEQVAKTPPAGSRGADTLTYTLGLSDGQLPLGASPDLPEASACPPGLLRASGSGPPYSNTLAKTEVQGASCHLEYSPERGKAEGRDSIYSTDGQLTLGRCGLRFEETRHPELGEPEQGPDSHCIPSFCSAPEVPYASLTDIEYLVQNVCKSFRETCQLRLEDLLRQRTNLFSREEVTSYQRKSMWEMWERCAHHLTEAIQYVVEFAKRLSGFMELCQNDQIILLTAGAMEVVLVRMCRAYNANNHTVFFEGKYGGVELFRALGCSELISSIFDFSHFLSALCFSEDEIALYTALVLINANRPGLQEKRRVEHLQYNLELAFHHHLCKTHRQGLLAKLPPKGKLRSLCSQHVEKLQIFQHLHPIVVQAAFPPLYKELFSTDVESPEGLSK
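Compounds are pin-transferred onto Drosophila Schneider cells expressing a copper-inducible Gal4–ROR gamma transactivation domain fusion. After 1 hr, copper sulfate is added to 700 uM final; luciferase is read 20 hr later.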
Gal4-VP16 FLuc: VP16 counterscreen qHTS for inhibitors of ROR gamma transcriptional activity; Potency, µM (highest dose often 53.6 µM), without a hit: at the highest dose activity, negative = inhibition, hits mostly inhibitors; AID 2546, 2010; Drosophila S2 Gal4-VP16 UAS-luciferase, luminescence, 20 h; 310,000 compounds, 3.5% hits;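 further: Gal4-VP16 expression switched on by copper sulfate through the metallothionein promoter; potency means the concentration at half of the fitted maximal effect; on the % scale 0 is the no-effect control and ±100 the full control effect; nearly all actives have a fitted effect of over 50% in size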
Giardia kill: Small Molecules that selectively kill Giardia lamblia: qHTS | activity change, % at 7.66 µM, hits read low | Giardia lamblia trophozoite viability | 340,000 compounds, 0.15% hits | AID 540267, 2011; in the data active means activity change below about -80%; inconclusive means between about -30% and that limit;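 further: parasites exposed to compound for two days anaerobically before the ATP read; on the % scale 0 is the no-effect control and ±100 the full control effect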
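Luminescent ATP signal served as the viability read-out, measured 15-30 min after adding ATP detection reagent to trophozoites that had been incubated with compounds for 48 hrs at 37 deg C anaerobically at 100 cells/well.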
ERG-DNA inh: qHTS for Small Molecule Inhibitors of the ERG Ets/DNA interaction | Transcriptional regulator ERG (Homo sapiens), P11308 | fluorescence polarization, His-ERG Ets domain / labelled DNA | Potency, µM (series often up to 76.9 µM), for the others: at the top dose FP activity, negative = inhibition, hits mostly inhibitors | 370,000 compounds, 0.028% hits | AID 624246, 2012; active means well fitted inhibition curve with a large enough effect in the polarisation, with a control signal flat; inconclusive means small, poorly fitted or top-dose-only effect, or effect the other way, or a change in a side signal; inactive means no such curve, though single readings can be large or run the other way; the % refers to the polarisation;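 further: polarization taken with two DNA probes labelled with fluorescein and Texas red; potency means the concentration at half of the fitted maximal effect; % of control where 0% means no effect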
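His-tagged ERG Ets domain (1 uM in the protein solution; 300mM KCl, 50mM Tris-HCl, 1mM EDTA, 1mM DTT, pH 7.5) received compound, then a probe mix of 5 nM fluorescein-DNA and 100nM Texas-615-DNA. Fluorescence polarization was read for both dyes.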
* hit, by the source's call; u = inconclusive; x = no result shown; [ ] = another dose, or the depositor's remark. Unless noted, the call rests on the fitted dose curve; in most records, active means well fitted curve in the direction sought with a large enough effect; inconclusive means small, poorly fitted or top-dose-only effect, or another doubt; inactive means no such curve, though single readings can be large; an effect the other way counts as inactive or inconclusive.

SMILES	Integrin act MD	RORg inh	Gal4-VP16 FLuc	Giardia kill	ERG-DNA inh
COc1ccc(Cl)cc1Nc1nc(Cl)nc(NCCO)n1	-5.6%	x	x	x	x
COc1cc(C=O)ccc1OCc1ccccc1Br	7.0%	10µM*	11.2µM*	-22.5	x
O=C(NC(=S)N1CCN(C/C=C/c2ccccc2)CC1)c1c(F)cccc1F	-20.6%	1.26µM*	2.82µM*	-3.9	5.3%
COCCn1c(-c2ccc(NC(C)=O)cc2)nc2c1c(=O)[nH]c(=O)n2CC(C)C	-10.5%	0.8%	-11.5%	7.0	7.8%
O=C(CCS(=O)(=O)c1ccc(F)cc1)Nc1nc(-c2ccccn2)cs1	-63.3%	10µM*	-22.0%	-18.0	12.2%
COc1cccc(C(=O)Nc2ccc(NC(=O)C3CCCCC3)nc2)c1	3.6%	23.3%	6.4%	6.5	8.5%
CNS(=O)(=O)c1cn(CC(=O)Nc2cccc(C(F)(F)F)c2)cc1S(=O)(=O)NC	x	x	x	x	-0.2%
N=C1SCC(=O)N1c1ncc(Cc2cccc(Cl)c2)s1	-73.1%	0.355µM*	0.891µM*	17.3	1.5%
COCc1nnc(NC(=O)COc2ccc3c(c2)OCO3)s1	13.3%	-24.6%	0.3%	1.3	4.2%
CNC1=C(Cl)C(=O)c2ccncc2C1=O	x	2.82µM*	5.62µM*	x	x
Cc1ccc(-c2cc(C(F)(F)F)n3nc(C(=O)Nc4sc5c(c4C#N)CCC(C)C5)cc3n2)cc1 (centres undefined)	x	x	x	x	-4.4%
COc1ccc(C2CC(c3ccccc3)=NN2C(=O)COC(=O)/C=C/c2ccc(O)c(OC)c2)cc1 (centres undefined)	6.8%	37.5%	-5.8%	-7.3	-4.8%
COc1cccc(NC(=O)Cn2c(=O)ccc3cc(S(=O)(=O)N4CCC(C)CC4)ccc32)c1	x	x	x	x	20.3%
CCc1ccc(CN(Cc2ccco2)c2cnc(S(C)(=O)=O)nc2C(=O)Nc2ccc(C)c(Cl)c2)cc1	x	x	x	x	0.0%
CCOc1ccc(-c2[nH]ncc2-c2csc(C)n2)c(O)c1	-13.0%	u	u	6.7	-7.7%
CC(C)=CCN1CCN(Cc2cc(C(C)C)n[nH]2)CC1CCO (centres undefined)	11.0%	9.4%	-5.8%	-0.5	-3.3%
CC(Cc1cccs1)NC(=S)Nc1ccc(Cl)cc1 (centres undefined)	-55.2%	7.08µM*	14.1µM*	4.2	-0.3%
Cc1ccc(Nc2nc(N)nc(CC#N)n2)cc1	-8.3%	17.2%	-2.6%	3.7	x
CCCCc1ccc(NC(=S)Nc2cccnc2)cc1	-16.3%	12.6µM*	12.6µM*	4.4	10.4%
CCOC(=O)/C=C/[C@H]1CCc2cccc(C)c2O1	6.4%	x	x	14.9	2.6%
COC(=O)c1ccc(CN2CCN(CC=C(C)C)C(CCO)C2)cc1 (centres undefined)	-21.5%	-7.4%	-7.2%	7.9	1.0%
c1ccc(CNc2nc3ccccc3[nH]2)cc1	19.1%	u	-20.5%	0.3	x
CN(C)c1ccc(/C=N/n2c(-c3cccnc3)n[nH]c2=S)cc1	33.1%	-33.6%	1.7%	3.8	-3.6%
COc1cccc(NC(=O)Nc2ccc(CC(=O)O)cc2)c1	u	u	20µM*	2.9	8.9%
CCCCc1ccc(NC(=S)NCc2cccc(OC)c2)cc1	17.9%	3.55µM*	0.3%[10 µM]	-0.6	2.3%
Fc1ccc(NC(=S)Nc2nccs2)cc1	-40.3%	0.316µM*	1µM*	-6.5	-7.4%
Cc1cccc(OCCNC(=S)NC(=O)c2cncc(Br)c2)c1	-8.7%	5.01µM*	6.31µM*	-14.4	10.9%
Cc1ccc(C(=O)NC(=S)N2CCN(c3ccccc3F)CC2)cc1	17.7%	0.891µM*	2.82µM*	17.9	7.1%
